“And” between values parts separate entries of the source, which are not always exact repeats. Equal entries are not always repeated. Where a structure was tested more than once in an assay, its records may differ in their call. The source made the active and inactive calls. The calls were made as follows: active = hit-call score of the fitted dose curve at least 0.9, where 1 is the maximum; inactive = score below 0.9.
What was measured:
[1] = read-out: Interleukin-1 alpha (IL1a), IL1A (gene 3552); test: BSK_KF3CT_IL1a: BioMAP Diversity Plus: KF3CT Assay for Interleukin-1 alpha (IL1a) Biomarker Activity (AID 2283070); details: primary human keratinocytes with fibroblasts; actives raise or lower the signal
In short: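 Primary skin co-culture (keratinocytes, foreskin fibroblasts), 24 h exposure; ELISA for IL-1a; bidirectional curve fit vs DMSO.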

[2] = read-out: TIMP metallopeptidase inhibitor 2 (TIMP2), TIMP2 (gene 7077); test: BSK_KF3CT_TIMP2: BioMAP Diversity Plus: KF3CT Assay for TIMP metallopeptidase inhibitor 2 (TIMP2) Biomarker Activity (AID 2283071); details: primary human keratinocytes with fibroblasts; actives raise or lower the signal
In short: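 Measurements come from ELISA detection of TIMP-2 at 24 hours in a dosed human keratinocyte and foreskin fibroblast co-culture. DMSO serves as negative control and baseline.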

[3] = read-out: Transforming growth factor beta 1 (TGFb1), TGFB1 (gene 7040); test: BSK_KF3CT_TGFb1: BioMAP Diversity Plus: KF3CT Assay for Transforming growth factor beta 1 (TGFb1) Biomarker Activity (AID 2283072); details: primary human keratinocytes with fibroblasts; actives raise or lower the signal
In short: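 TGF-b1 ELISA on a 24 h dosed co-culture of human keratinocytes and foreskin fibroblasts; cytotoxicity tracked in parallel cultures by SRB staining.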

[4] = read-out: C-C motif chemokine 2 (Homo sapiens) (UniProt P13500); test: BSK_KF3CT_MCP1: BioMAP Diversity Plus: KF3CT Assay for Monocyte Chemoattractant Protein 1 (MCP1/CCL2) Biomarker Activity (AID 2283073); details: primary human keratinocytes with fibroblasts; actives raise or lower the signal
In short: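 Biomarker MCP-1 is measured by ELISA in primary human keratinocytes co-cultured with foreskin fibroblasts, 24 h after chemical treatment; DMSO serves as the negative control and activity baseline.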

[5] = read-out: Matrix Metallopeptidase 9 (MMP9), MMP9 (gene 4318); test: BSK_KF3CT_MMP9: BioMAP Diversity Plus: KF3CT Assay for Matrix Metallopeptidase 9 (MMP9) Biomarker Activity (AID 2283074); details: primary human keratinocytes with fibroblasts; actives raise or lower the signal;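 as to AC50: MMP9 protein level quantified by ELISA in the co-culture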
In short: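 ELISA read-out of MMP-9 at 24 h post-dosing in a co-culture of human skin keratinocytes and foreskin fibroblasts. Gain or loss of signal was fitted in both directions against DMSO.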

CD40, CD40 (gene 958) [6] = test: BSK_LPS_CD40: BioMAP Diversity Plus: LPS Assay for CD40 Biomarker Activity (AID 2283076); details: primary human HUVEC with PBMC; actives raise or lower the signal
In short: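 Using a multiplexed primary human co-culture (umbilical vein endothelium plus PBMC), CD40 was read by ELISA 24 h after dosing, with cytotoxicity tracked by sulforhodamine B staining of parallel cultures and activity fitted bidirectionally versus DMSO.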

[7] = read-out: E-selectin (Homo sapiens) (UniProt P16581); test: BSK_LPS_Eselectin: BioMAP Diversity Plus: LPS Assay for Eselectin Biomarker Activity (AID 2283077); details: primary human HUVEC with PBMC; actives raise or lower the signal
In short: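 Dose chemical onto LPS-driven HUVEC/PBMC co-culture; after 24 h, run ELISA for E-selectin; fit up- and down-going responses relative to DMSO control.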

[8] = read-out: Interleukin-8 (IL8), CXCL8 (gene 3576); test: BSK_LPS_IL8: BioMAP Diversity Plus: LPS Assay for Interleukin-8 (IL8) Biomarker Activity (AID 2283078); details: primary human HUVEC with PBMC; actives raise or lower the signal
In short: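 In this LPS system, chemical-treated human umbilical vein endothelium/PBMC co-cultures were harvested at 24 h for IL-8 ELISA.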

[9] = BSK_LPS_SRB: Viability Assessment in the BioMAP Diversity Plus: LPS Assay (AID 2283079); details: primary human HUVEC with PBMC;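 also: total protein by sulforhodamine B absorbance as a cytotoxicity measure; measured one day after compound addition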
In short: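 Cytotoxicity endpoint in human endothelial–PBMC co-culture: 24 h exposure, then SRB (0.1%) staining, 560 nm read.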

[10] = read-out: Interleukin-1 alpha (IL1a), IL1A (gene 3552); test: BSK_LPS_IL1a: BioMAP Diversity Plus: LPS Assay for Interleukin-1 alpha (IL1a) Biomarker Activity (AID 2283080); details: primary human HUVEC with PBMC; actives raise or lower the signal
In short: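 Primary human HUVEC and PBMC co-culture stimulated with LPS is dosed and harvested at 24 h. Both increases and decreases in ELISA-measured IL-1a are scored relative to DMSO.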

[11] = BSK_LPS_PGE2: BioMAP Diversity Plus: LPS Assay for Prostaglandin E2 (PGE2) Biomarker Activity (AID 2283082); details: primary human HUVEC with PBMC; actives raise or lower the signal;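 as to AC50: secreted prostaglandin E2 measured by ELISA in LPS-stimulated co-culture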
In short: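 Primary human endothelial cells and blood mononuclear cells, co-cultured with LPS, receive test chemical; PGE2 ELISA follows at 24 h, with SRB-stained parallel cultures flagging cytotoxicity.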

[12] = read-out: Macrophage colony-stimulating factor (MCSF), CSF1 (gene 1435); test: BSK_LPS_MCSF: BioMAP Diversity Plus: LPS Assay for Macrophage colony-stimulating factor (MCSF) Biomarker Activity (AID 2283083); details: primary human HUVEC with PBMC; actives raise or lower the signal
In short: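 Bidirectional fit versus DMSO of ELISA-measured M-CSF in co-cultured human umbilical vein endothelial cells and PBMC, sampled 24 h after dosing.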

[13] = read-out: Tissue Factor, F3 (gene 2152); test: BSK_LPS_TissueFactor: BioMAP Diversity Plus: LPS Assay for Tissue Factor Biomarker Activity (AID 2283084); details: primary human HUVEC with PBMC; actives raise or lower the signal
In short: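 Read-out: CD142 ELISA, 24 h. System: LPS-driven human endothelial/PBMC co-culture. Analysis: up- or down-signal fitted against DMSO.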

[14] = read-out: Tumor necrosis factor (Homo sapiens) (UniProt P01375); test: BSK_LPS_TNFa: BioMAP Diversity Plus: LPS Assay for Tumour Necrosis Factor alpha (TNFa) Biomarker Activity (AID 2283085); details: primary human HUVEC with PBMC; actives raise or lower the signal;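 as to AC50: TNFa protein level quantified by ELISA in the co-culture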
In short: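 ELISA-based TNFa endpoint in a human endothelial–PBMC co-culture sampled 24 h post-exposure. Curves were fitted in both directions using DMSO as baseline of activity.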

[15] = read-out: Vascular cell adhesion molecule 1 (VCAM1), VCAM1 (gene 7412); test: BSK_LPS_VCAM1: BioMAP Diversity Plus: LPS Assay for Vascular cell adhesion molecule 1 (VCAM1) Biomarker Activity (AID 2283086); details: primary human HUVEC with PBMC; actives raise or lower the signal
In short: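 Measured by ELISA: VCAM-1 in LPS-activated HUVEC/PBMC co-cultures 24 h after treatment. Values reflect bidirectional fitting with DMSO as baseline.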

CD38, CD38 (gene 952) = test: BSK_SAg_CD38: BioMAP Diversity Plus: SAg Assay for CD38 Biomarker Activity (AID 2283087); details: primary human HUVEC with PBMC; actives raise or lower the signal
In short: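 Measures CD38 on a human endothelial/PBMC co-culture driven by SEB and TSST-1, 24 h after compound exposure, using ELISA with fluorescence detection; DMSO defines baseline for bidirectional curve fitting.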

CD40, CD40 (gene 958) [16] = test: BSK_SAg_CD40: BioMAP Diversity Plus: SAg Assay for CD40 Biomarker Activity (AID 2283088); details: primary human HUVEC with PBMC; actives raise or lower the signal
In short: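 Endpoint derived by fitting increases or decreases versus DMSO controls. CD40 is detected by fluorescence ELISA in a human vascular co-culture of endothelium and PBMC at 24 h.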

[17] = read-out: urokinase plasminogen activator (uPA), PLAU (gene 5328); test: BSK_KF3CT_uPA: BioMAP Diversity Plus: KF3CT Assay for urokinase plasminogen activator (uPA) Biomarker Activity (AID 2283075); details: primary human keratinocytes with fibroblasts; actives raise or lower the signal
In short: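 Skin co-culture (keratinocytes + foreskin fibroblasts), human primary; 24 h post-dose; uPA by ELISA; gain/loss fit vs DMSO baseline.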

CD69, CD69 (gene 969) = test: BSK_SAg_CD69: BioMAP Diversity Plus: SAg Assay for CD69 Biomarker Activity (AID 2283089); details: primary human HUVEC with PBMC; actives raise or lower the signal;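 also: cell surface CD69 protein quantified by ELISA with fluorescence detection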
In short: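 ELISA, fluorescence read-out: CD69 on human umbilical vein endothelial cell + PBMC co-culture, 24 h post-dosing. Gain or loss of signal fitted bidirectionally against DMSO baseline.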

Measured: AC50

Chain of Tumor necrosis factor (Homo sapiens) (P01375 whole entry, looked up): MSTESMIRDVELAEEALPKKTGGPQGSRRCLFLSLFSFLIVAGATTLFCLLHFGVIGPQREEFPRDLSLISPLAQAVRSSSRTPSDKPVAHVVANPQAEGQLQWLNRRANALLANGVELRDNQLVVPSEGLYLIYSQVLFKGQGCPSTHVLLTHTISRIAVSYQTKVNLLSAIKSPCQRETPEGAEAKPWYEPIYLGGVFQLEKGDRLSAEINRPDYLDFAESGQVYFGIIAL
Chain of E-selectin (Homo sapiens) (P16581 whole entry, looked up): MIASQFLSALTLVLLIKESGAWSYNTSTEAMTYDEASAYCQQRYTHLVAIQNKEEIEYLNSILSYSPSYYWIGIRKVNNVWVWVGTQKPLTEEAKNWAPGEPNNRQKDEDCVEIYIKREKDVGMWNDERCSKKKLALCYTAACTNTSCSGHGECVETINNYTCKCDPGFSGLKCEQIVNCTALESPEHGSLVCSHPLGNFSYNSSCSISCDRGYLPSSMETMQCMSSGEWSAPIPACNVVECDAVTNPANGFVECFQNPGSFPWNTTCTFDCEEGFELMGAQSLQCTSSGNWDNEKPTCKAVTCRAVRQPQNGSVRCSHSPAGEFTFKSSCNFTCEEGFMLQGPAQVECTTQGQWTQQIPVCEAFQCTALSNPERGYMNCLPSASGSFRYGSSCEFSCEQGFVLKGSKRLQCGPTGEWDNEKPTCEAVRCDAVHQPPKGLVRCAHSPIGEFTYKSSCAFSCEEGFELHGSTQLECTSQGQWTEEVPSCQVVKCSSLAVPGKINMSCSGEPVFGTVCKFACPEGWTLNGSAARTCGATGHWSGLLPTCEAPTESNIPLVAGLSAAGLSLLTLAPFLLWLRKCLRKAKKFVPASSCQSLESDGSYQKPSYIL

CCc1ccc(C(c2ccc(CC)cc2)C(Cl)Cl)cc1
active: [1] 20 µM | [2] 13 µM | [3] 20 µM | [4] 10.1 µM | [5] 11.9 µM | CD40, CD40 (gene 958) [6] 14.2 µM | [9] 25.1 µM | [10] 20 µM | [11] 0.158 µM | [12] 20 µM | [14] 29.9 µM | [15] 27.2 µM | CD38, CD38 (gene 952) 27.7 µM | CD40, CD40 (gene 958) [16] 28.9 µM
inactive: [7] | [8] | [13]

CCCCCCOC(=O)c1ccccc1O
active: [4] 32.8 µM | CD40, CD40 (gene 958) [6] 41.9 µM and 24.5 µM | [7] 38.1 µM and 44.8 µM | [8] 41.9 µM and 38.9 µM | [9] 43.2 µM and 42.1 µM | [11] 39.8 µM | [13] 40.6 µM | [14] 37.3 µM and 39.6 µM | [15] 40.2 µM and 38.2 µM | CD38, CD38 (gene 952) 40.5 µM | CD40, CD40 (gene 958) [16] 45.2 µM and 29.1 µM
inactive: [1] | [2] | [4] | [5] | [10] | [11] | [12] | [13] | CD38, CD38 (gene 952)

CCO[Si](CCC(F)(F)C(F)(F)C(F)(F)C(F)(F)C(F)(F)C(F)(F)F)(OCC)OCC
inactive: [1] | [2] | [4] | [5] | [17] | CD40, CD40 (gene 958) [6] | [7] | [8] | [9] | [10] | [11] | [12] | [13] | [14] | [15] | CD38, CD38 (gene 952) | CD40, CD40 (gene 958) [16]
active: CD40, CD40 (gene 958) [6] 1.4 µM

O=C(Cl)C(F)(F)C(F)(F)C(F)(F)C(F)(F)C(F)(F)C(F)(F)C(F)(F)C(F)(F)F
inactive: [1] | [4] | [17] | CD40, CD40 (gene 958) [6] | [7] | [8] | [9] | [10] | [11] | [12] | [13] | CD38, CD38 (gene 952) | CD40, CD40 (gene 958) [16]
active: [2] 45.7 µM and 50.2 µM and 49.8 µM | [4] 54.5 µM and 53.2 µM | [5] 43.6 µM and 47.6 µM and 54.8 µM | CD40, CD40 (gene 958) [6] 20.1 µM and 48.8 µM | [7] 50.4 µM | [8] 51.2 µM | [9] 44.7 µM and 42.3 µM | [13] 39.5 µM and 30 µM | [14] 54.8 µM and 48.8 µM and 47.2 µM | [15] 30 µM and 40.7 µM and 45.5 µM | CD38, CD38 (gene 952) 39.6 µM and 30 µM | CD40, CD40 (gene 958) [16] 30 µM and 48.9 µM | CD69, CD69 (gene 969) 24.5 µM and 30 µM and 43.1 µM

From PubChem BioAssay (EPA / NIEHS)
